# Inconclusive results are not listed. A number with no mark means an inactive call. The call rests on the fitted dose curve; in most records, active means well fitted cell-killing curve with a large enough effect; inconclusive means small, poorly fitted or top-dose-only effect, or effect the other way; inactive means flat fitted curve, though single readings scatter.
# Tested on: JEG-3
# Assay: Primary qHTS to identify gynecologic anti-cancer compounds using libraries of approved drugs and bioactive compounds (AID 1345084); further: nearly all actives have a fitted effect of over 55% in size
# Settings: Gynecologic cancer cell panel viability, ATPlite luminescence, 48 h; series mostly up to 57.5 µM; activity change, negative = cytotoxicity: at the top concentration
# Method in brief: (§1)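 In this quantitative HTS, cell killing is estimated from loss of ATP-dependent luciferase light. Cells see five compound concentrations over a 48 h exposure.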
# On the % scale 0 is the no-effect control and ±100 the full control effect.
row,Compound,"activity change, negative = cytotoxicity"
1,N#Cc1cccc(C(=O)Nc2cc(-c3ccccc3)nn2-c2ccccc2)c1,-11.4%
2,O=C(Nc1ccc(C(F)(F)F)cn1)N1CCN(c2ncccc2C(F)(F)F)CC1,-11.1%
3,O=C(Nc1ccccc1C(=O)NC1CCCCNC1=O)c1cc2ccccc2s1 (stereo not drawn),-3.42%
4,CCCCCCOC(=O)/N=C(\N)c1ccc(NCc2nc3cc(C(=O)N(CCC(=O)OCC)c4ccccn4)ccc3n2C)cc1,-10.9%
5,CC[C@H]1CN(c2nc(N)c(C(N)=O)nc2Cl)CCN1C1CCN(Cc2ccc(Cl)cc2)CC1,1.6%
6,CC(C)=CCc1cc2c(cc1O)OC[C@H]1c3ccc(O)cc3O[C@@H]21,1.83% [at 38.5 µM]
7,Cc1c(C(=O)NCc2cccnc2)nn(-c2ccc(Cl)cc2Cl)c1-c1ccc(Cl)cc1,-12.5%
8,C=C1C(OC2OC(CO)C(O)C(O)C2O)CC2C(C)(C)C(O)CCC2(C)C1CC/C(C)=C\COC(=O)CC(=O)O (stereo not drawn),-1.32% [at 25.3 µM]
9,C=CC1(C)CC(O)C(C(=C)C(=O)OC)C(O)C1C(=C)CO (stereo not drawn),1.62%
10,Cn1cc(-c2ccc(F)c(C(F)(F)F)c2)nc1C1CCN(c2ncnc3[nH]ncc23)CC1,2.33% [at 25.3 µM]
11,Cc1ccccc1CN1CCn2c1nc1c(c2=O)CN(Cc2ccccc2)CC1,5.3%
12,Cc1cc(-c2ncc(-c3cccnc3)cc2/C=C/c2ccccc2)cnc1-c1cccnc1,-15.2%
13,Cc1cnn(-c2ccccc2)c1NC(=O)COCc1ccccc1,15.8%
14,OC(CC1c2ccccc2-c2cncn21)C1CCCCC1 (stereo not drawn),0.843%
15,Nc1nc2c(s1)CCN(Cc1ccc(Cl)cc1)CC2,-1.73%
16,COc1ccc(CCN(C)CCCOc2nsc(-c3ccccc3)n2)cc1OC,1.72%
17,COc1cc(O)cc(OC2OC(CO)C(O)C(O)C2O)c1 (stereo not drawn),1.02%
18,Cc1cc(C)cc(-c2cnc3cc(Cl)c(-c4cccc(O)c4)cc3c2OCCCN)c1,-11.6%
19,N[C@@H]1c2cccnc2[C@H](OC(=O)N2CCC(n3c(=O)[nH]c4ncccc43)CC2)CC[C@H]1c1cccc(F)c1F,-1.5%
20,CNCc1cc(-c2ccccc2F)n(S(=O)(=O)c2cccnc2)c1,6.87%

row,Compound,"activity change, negative = cytotoxicity"
1,COc1c2c(c(C)c3c1C(=O)OC3)O[C@@]1(C)C[C@@H](OC(C)=O)[C@]34O[C@](OC)(CC[C@]3(C)[C@H]1C2)OC4(C)C,3.44% [at 25.3 µM]
2,O=C(N[C@H](Cc1cscn1)C(=O)N[C@@H](CC1CCCCC1)[C@@H](O)[C@@H](O)C1CC1)c1nc2ccccc2[nH]1,-7.1%
3,O=C(COc1ccc2ccccc2c1Br)Nc1cccnc1,0.447%
4,C=C(CCC1C(C)(O)CCC2C(C)(C)C(O)CCC12C)C(O)CO (stereo not drawn),-12.6% [at 38.5 µM]
5,C=CCC1=C[C@]2(OC)[C@H](C)[C@@H](c3ccc4c(c3)OCO4)O[C@]2(OC)CC1=O,-4.86% [at 38.5 µM]
6,C[C@H]1CC[C@@]2(OC1)O[C@H]1CC3[C@@H]4CC[C@@H]5C[C@@H](O[C@@H]6O[C@H](CO)[C@@H](O[C@@H]7O[C@H](CO[C@@H]8OC[C@@H](O)[C@H](O)[C@H]8O)[C@@H](O[C@@H]8O[C@H](CO)[C@H](O)[C@H](O)[C@H]8O)[C@H](O)[C@H]7O)[C@H](O)[C@H]6O)CC[C@]5(C)C4CC[C@]3(C)[C@H]1[C@@H]2C (stereo partly drawn),-1.5% [at 11.6 µM]
7,C[C@@H](NC(=O)C(=O)c1c[nH]c2ccc([N+](=O)[O-])cc12)c1ccccc1,4.1%
8,Cc1[nH]c2ccccc2c1CCNC(=O)c1cccs1,1.06%
9,C#CCCCn1cc(-c2cccc3c2N[C@H](C)CC(=O)N3)cn1,-12.5%
10,O=C(NC1CCC1)c1ccc(C#Cc2cccc(F)c2)nc1,6.07%
11,O=C(O)c1cccc(-c2ccc(-c3cn(C(=O)N4CCCCC4Cc4ccccc4)nn3)cc2)c1 (stereo not drawn),-9.27%
12,COC1C(OC(=O)/C=C/C=C/C=C/C=C/C(=O)O)CCC2(CO2)C1C1(C)OC1CC=C(C)C (stereo not drawn),6.53% [at 25.3 µM]
13,Cc1cc2c(cc1N1C(=O)c3cccc4c(CCCO)ccc(c34)C1=O)n(C)c(=O)n2C,-26.3% [at 25.3 µM]
14,O=C(NCC(=O)N1CCCC1)Nc1ccc2cnccc2c1,3.51%
15,CC(C)(C)c1ccc(C(=O)Nc2cn3cc(-n4ccnc4)ccc3n2)cc1,-9.21%
16,O=S1(=O)CCN(Cc2cc(NCC3CCOCC3)c3[nH]c(-c4ccccc4)cc3c2)CC1,-14%
17,NS(=O)(=O)c1ccc(N2N=C(c3ccccc3)CC2c2ccccc2)cc1 (stereo not drawn),0.0758%
18,CCc1ccccc1OC[C@@H](O)CN[C@H]1CCCc2ccccc21,-4.92%
19,C=C1/C(=C/C=C2\CCC[C@]3(C)[C@@H]([C@H](C)/C=C/[C@H](O)C4CC4)CC[C@@H]23)C[C@@H](O)C[C@@H]1O,13.3%

# Tested on: OV90
# Assay: as above
# Settings: Gynecologic cancer cell panel viability, ATPlite luminescence, 48 h; series mostly up to 57.5 µM; activity change, negative = cytotoxicity: at the top concentration
# Method in brief: as §1
row,Compound,"activity change, negative = cytotoxicity"
1,N#Cc1cccc(C(=O)Nc2cc(-c3ccccc3)nn2-c2ccccc2)c1,0.448%
2,O=C(Nc1ccc(C(F)(F)F)cn1)N1CCN(c2ncccc2C(F)(F)F)CC1,-9.78%
3,O=C(Nc1ccccc1C(=O)NC1CCCCNC1=O)c1cc2ccccc2s1 (stereo not drawn),8.88%
4,CCCCCCOC(=O)/N=C(\N)c1ccc(NCc2nc3cc(C(=O)N(CCC(=O)OCC)c4ccccn4)ccc3n2C)cc1,3.5%
5,CC[C@H]1CN(c2nc(N)c(C(N)=O)nc2Cl)CCN1C1CCN(Cc2ccc(Cl)cc2)CC1,-7.95%
6,CC(C)=CCc1cc2c(cc1O)OC[C@H]1c3ccc(O)cc3O[C@@H]21,-12.6% [at 38.5 µM]
7,Cc1c(C(=O)NCc2cccnc2)nn(-c2ccc(Cl)cc2Cl)c1-c1ccc(Cl)cc1,-6.94%
8,C=C1C(OC2OC(CO)C(O)C(O)C2O)CC2C(C)(C)C(O)CCC2(C)C1CC/C(C)=C\COC(=O)CC(=O)O (stereo not drawn),-17.9% [at 25.3 µM]
9,C=CC1(C)CC(O)C(C(=C)C(=O)OC)C(O)C1C(=C)CO (stereo not drawn),-27.3%
10,Cn1cc(-c2ccc(F)c(C(F)(F)F)c2)nc1C1CCN(c2ncnc3[nH]ncc23)CC1,-0.442% [at 25.3 µM]
11,Cc1ccccc1CN1CCn2c1nc1c(c2=O)CN(Cc2ccccc2)CC1,1.76%
12,Cc1cc(-c2ncc(-c3cccnc3)cc2/C=C/c2ccccc2)cnc1-c1cccnc1,3.72%
13,Cc1cnn(-c2ccccc2)c1NC(=O)COCc1ccccc1,12.7%
14,OC(CC1c2ccccc2-c2cncn21)C1CCCCC1 (stereo not drawn),0.365%
15,Nc1nc2c(s1)CCN(Cc1ccc(Cl)cc1)CC2,5%
16,COc1ccc(CCN(C)CCCOc2nsc(-c3ccccc3)n2)cc1OC,-14%
17,COc1cc(O)cc(OC2OC(CO)C(O)C(O)C2O)c1 (stereo not drawn),16.3%
18,Cc1cc(C)cc(-c2cnc3cc(Cl)c(-c4cccc(O)c4)cc3c2OCCCN)c1,6.88%
19,N[C@@H]1c2cccnc2[C@H](OC(=O)N2CCC(n3c(=O)[nH]c4ncccc43)CC2)CC[C@H]1c1cccc(F)c1F,5%
20,CNCc1cc(-c2ccccc2F)n(S(=O)(=O)c2cccnc2)c1,-5.96%

row,Compound,"activity change, negative = cytotoxicity"
1,COc1c2c(c(C)c3c1C(=O)OC3)O[C@@]1(C)C[C@@H](OC(C)=O)[C@]34O[C@](OC)(CC[C@]3(C)[C@H]1C2)OC4(C)C,-15.8% [at 25.3 µM]
2,O=C(N[C@H](Cc1cscn1)C(=O)N[C@@H](CC1CCCCC1)[C@@H](O)[C@@H](O)C1CC1)c1nc2ccccc2[nH]1,0.743%
3,O=C(COc1ccc2ccccc2c1Br)Nc1cccnc1,3.99%
4,C=C(CCC1C(C)(O)CCC2C(C)(C)C(O)CCC12C)C(O)CO (stereo not drawn),3.22% [at 38.5 µM]
5,C=CCC1=C[C@]2(OC)[C@H](C)[C@@H](c3ccc4c(c3)OCO4)O[C@]2(OC)CC1=O,-11.3% [at 38.5 µM]
6,C[C@H]1CC[C@@]2(OC1)O[C@H]1CC3[C@@H]4CC[C@@H]5C[C@@H](O[C@@H]6O[C@H](CO)[C@@H](O[C@@H]7O[C@H](CO[C@@H]8OC[C@@H](O)[C@H](O)[C@H]8O)[C@@H](O[C@@H]8O[C@H](CO)[C@H](O)[C@H](O)[C@H]8O)[C@H](O)[C@H]7O)[C@H](O)[C@H]6O)CC[C@]5(C)C4CC[C@]3(C)[C@H]1[C@@H]2C (stereo partly drawn),-9.4% [at 11.6 µM]
7,C[C@@H](NC(=O)C(=O)c1c[nH]c2ccc([N+](=O)[O-])cc12)c1ccccc1,-3.22%
8,Cc1[nH]c2ccccc2c1CCNC(=O)c1cccs1,-24.4%
9,C#CCCCn1cc(-c2cccc3c2N[C@H](C)CC(=O)N3)cn1,2.36%
10,O=C(NC1CCC1)c1ccc(C#Cc2cccc(F)c2)nc1,-24.4%
11,O=C(O)c1cccc(-c2ccc(-c3cn(C(=O)N4CCCCC4Cc4ccccc4)nn3)cc2)c1 (stereo not drawn),-23.7%
12,COC1C(OC(=O)/C=C/C=C/C=C/C=C/C(=O)O)CCC2(CO2)C1C1(C)OC1CC=C(C)C (stereo not drawn),8.97% [at 25.3 µM]
13,Cc1cc2c(cc1N1C(=O)c3cccc4c(CCCO)ccc(c34)C1=O)n(C)c(=O)n2C,0.475% [at 25.3 µM]
14,O=C(NCC(=O)N1CCCC1)Nc1ccc2cnccc2c1,2.75%
15,CC(C)(C)c1ccc(C(=O)Nc2cn3cc(-n4ccnc4)ccc3n2)cc1,-32.7%
16,O=S1(=O)CCN(Cc2cc(NCC3CCOCC3)c3[nH]c(-c4ccccc4)cc3c2)CC1,-8.53%
17,NS(=O)(=O)c1ccc(N2N=C(c3ccccc3)CC2c2ccccc2)cc1 (stereo not drawn),-0.536%
18,CCc1ccccc1OC[C@@H](O)CN[C@H]1CCCc2ccccc21,-23.9%
19,C=C1/C(=C/C=C2\CCC[C@]3(C)[C@@H]([C@H](C)/C=C/[C@H](O)C4CC4)CC[C@@H]23)C[C@@H](O)C[C@@H]1O,5.45%

# — PubChem BioAssay (NCATS)
